Reference: PubChem BioAssay AID1159580 (chemical genetic matrix, 2015)
Where “and” joins values, the source holds several entries; their conditions need not be identical. Equal values may be shown once. Hit rate of the full screen: of about 5,500 compounds, about 2,000 (36%) were called active. Roughly 18% stayed inconclusive and do not appear here. Cut-off read from the data, not from the text of the source: active = normalized growth mostly below about 0.91 (no sharp cut-off); inconclusive = no clear call, values can overlap the other calls; inactive = mostly above about 0.92. The list shows a part of the results.

Assay: chemical genetic growth profiling, strain panel (AID 1159580);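 note: tested at 20 µM; growth read once vehicle control cultures reached saturation at 30 °C; 1 = growth at the plate median or of vehicle wells; lower values mean less growth of the strain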
Conditions: S. cerevisiae deletion strains, growth OD

Measured: normalized growth

C[C@@H]1C(=O)O[C@H]2[C@H]1CC[C@@]1(C)C=CC(=O)[C@@]3(C)O[C@@]213
inactive: locus YAL013W, strain DEP1, stronger effect = lower value 1 | locus YAL021C, strain ccr4, stronger effect = lower value 1.01 | locus YAL026C, strain drs2, stronger effect = lower value 1.02 | locus YAL030W, strain snc1, stronger effect = lower value 1.01 | locus YBL061C, strain skt5, stronger effect = lower value 1.01 | locus YBR009C, strain hhf1, stronger effect = lower value 1.01 | locus YBR021W, strain FUR4, stronger effect = lower value 1 | locus YBR023C, strain chs3, stronger effect = lower value 1.02 | locus YBR171W, strain sec66, stronger effect = lower value 1.02 | locus YBR229C, strain ROT2, stronger effect = lower value 1.01 | locus YBR231C, strain swc5, stronger effect = lower value 1.02 | locus YBR279W, strain paf1, stronger effect = lower value 1.01 | locus YCL011C, strain gbp2, stronger effect = lower value 1.01 | locus YCL016C, strain dcc1, stronger effect = lower value 1 | locus YCL029C, strain bik1, stronger effect = lower value 1.04 | locus YCL069W, strain vba3, stronger effect = lower value 1.03 | locus YCR088W, strain abp1, stronger effect = lower value 1.01 | locus YDL005C, strain med2, stronger effect = lower value 1.02 | locus YDL035C, strain GPR1, stronger effect = lower value 1.02 | locus YDL040C, strain nat1, stronger effect = lower value 1 | locus YDL074C, strain BRE1, stronger effect = lower value 1.02 | locus YDL101C, strain DUN1, stronger effect = lower value 1.01 | locus YDL134C, strain PPH21, stronger effect = lower value 0.993 | locus YDL185W, strain tfp1, stronger effect = lower value 0.986 | locus YDL192W, strain arf1, stronger effect = lower value 1.01 | locus YDR001C, strain nth1, stronger effect = lower value 1.01 | locus YDR069C, strain doa4, stronger effect = lower value 1.03 | locus YDR101C, strain arx1, stronger effect = lower value 1.01 | locus YDR137W, strain rgp1, stronger effect = lower value 0.982 | locus YDR150W, strain NUM1, stronger effect = lower value 1.01 | locus YDR159W, strain sac3, stronger effect = lower value 1.06 | locus YDR162C, strain NBP2, stronger effect = lower value 1.02 | locus YDR195W, strain ref2 1.01 | locus YDR297W, strain sur2, stronger effect = lower value 1 | locus YDR318W, strain mcm21, stronger effect = lower value 1.02 | locus YDR334W, strain swr1, stronger effect = lower value 1.02 | locus YDR335W, strain msn5, stronger effect = lower value 1.01 | locus YDR388W, stronger effect = lower value 1.01 | locus YDR392W, strain spt3, stronger effect = lower value 0.996 | locus YDR502C, strain sam2, stronger effect = lower value 1.02 | locus YEL003W, strain gim4, stronger effect = lower value 1.01 | locus YEL037C, strain rad23, stronger effect = lower value 1.02 | locus YEL061C, strain CIN8 (second series), stronger effect = lower value 1.01 | locus YEL061C, strain CIN8, stronger effect = lower value 1.01 | locus YER015W, strain faa2, stronger effect = lower value 1.02 | locus YER016W, strain bim1, stronger effect = lower value 1.01 | locus YER110C, stronger effect = lower value 1.01 | locus YER111C, strain swi4, stronger effect = lower value 1.02 | locus YER155C, strain BEM2 (second series), stronger effect = lower value 1.03 | locus YER155C, strain BEM2, stronger effect = lower value 0.996 | locus YER167W, strain BCK2, stronger effect = lower value 1.02 | locus YFR010W, strain ubp6, stronger effect = lower value 1.06 | locus YGL078C, strain dbp3, stronger effect = lower value 1.03 | locus YGL086W, strain mad1, stronger effect = lower value 1.02 | locus YGL167C, strain pmr1, stronger effect = lower value 1.02 | locus YGL173C, strain kem1, stronger effect = lower value 1.02 | locus YGL227W, strain vid30, stronger effect = lower value 1.02 | locus YGL240W, strain doc1, stronger effect = lower value 1.01 | locus YGL248W, strain PDE1, stronger effect = lower value 1.02 | locus YGL253W, strain hxk2, stronger effect = lower value 1.05 | locus YGR078C, strain PAC10, stronger effect = lower value 1.02 | locus YGR135W, strain pre9, stronger effect = lower value 1.03 | locus YGR229C, strain SMI1, stronger effect = lower value 1.02 | locus YGR252W, strain gcn5, stronger effect = lower value 1.06 | locus YHR013C, strain ard1, stronger effect = lower value 0.995 | locus YHR027C, strain rpn1, stronger effect = lower value 1.02 | locus YHR030C, strain SLT2, stronger effect = lower value 1.01 and 1.04 | locus YHR079C, strain IRE1 (second series), stronger effect = lower value 1.02 | locus YHR079C, strain IRE1, stronger effect = lower value 1.04 | locus YHR094C, strain hxt1, stronger effect = lower value 1 | locus YHR129C, strain ARP1, stronger effect = lower value 1.01 | locus YHR142W, strain chs7, stronger effect = lower value 1.02 | locus YHR200W, strain rpn10, stronger effect = lower value 1.02 | locus YIL066C, strain RNR3, stronger effect = lower value 1.02 | locus YIL073C, strain SPO22, stronger effect = lower value 1.05 | locus YIL125W, strain kgd1, stronger effect = lower value 1.03 | locus YIR030C, strain dcg1, stronger effect = lower value 1.02 | locus YJL092W, strain hpr5, stronger effect = lower value 1.02 | locus YJL095W, strain BCK1 (second series), stronger effect = lower value 1.01 | locus YJL095W, strain BCK1, stronger effect = lower value 1.03 | locus YJL115W, strain asf1, stronger effect = lower value 1.02 | locus YJL129C, strain trk1, stronger effect = lower value 1.04 | locus YJL134W, strain LCB3, stronger effect = lower value 1 | locus YJL154C, strain vps35, stronger effect = lower value 1.01 | locus YJL164C, strain tpk1, stronger effect = lower value 1.01 | locus YJL166W, strain qcr8, stronger effect = lower value 1.01 | locus YJL168C, strain set2, stronger effect = lower value 1.01 | locus YJL187C, strain SWE1 (second series), stronger effect = lower value 1.04 | locus YJR043C, strain POL32, stronger effect = lower value 1.02 | locus YJR066W, strain TOR1, stronger effect = lower value 0.959 | locus YJR075W, strain HOC1, stronger effect = lower value 1.02
